# PubChem BioAssay
# Unmarked numbers belong to inactive results. Entries that show only a call come without a potency. For part of these data: Potency and affinity values are given separately. The source made the active and inactive calls. Unless noted, no rule for the calls is given here.
# What was measured:
# [1] = antimalarial activity against Dd2 strain (AID 2302;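 active = growth inhibition above 50% at the single 2 µM test dose, taken to imply half-maximal potency below 2 µM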); conditions: P. falciparum Dd2 in RBCs, LDH growth readout, 72 h; at 2 µM; stronger effect = higher value
# [2] = human hepatoma cell viability loss – ATP luminescence, cytotoxicity control for P. falciparum antimalarial project, primary screen (AID 2303;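 active = inhibition above 50%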); conditions: HepG2 viability, 24-48 h, at 10 µM, stronger effect = higher value
# [3] = biological target: L-lactate dehydrogenase (Plasmodium falciparum (isolate CDC / Honduras)) (UniProt Q27743); test: PfLDH activity inhibition – cell lysate, 3D7 strain, counter-screen for P. falciparum growth inhibition project (AID 2304); conditions: P. falciparum 3D7 crude extract, LDH APAD/NBT absorbance; at 2 µM; stronger effect = higher value
# Chain of L-lactate dehydrogenase (Plasmodium falciparum (isolate CDC / Honduras)) (Q27743 whole entry, looked up): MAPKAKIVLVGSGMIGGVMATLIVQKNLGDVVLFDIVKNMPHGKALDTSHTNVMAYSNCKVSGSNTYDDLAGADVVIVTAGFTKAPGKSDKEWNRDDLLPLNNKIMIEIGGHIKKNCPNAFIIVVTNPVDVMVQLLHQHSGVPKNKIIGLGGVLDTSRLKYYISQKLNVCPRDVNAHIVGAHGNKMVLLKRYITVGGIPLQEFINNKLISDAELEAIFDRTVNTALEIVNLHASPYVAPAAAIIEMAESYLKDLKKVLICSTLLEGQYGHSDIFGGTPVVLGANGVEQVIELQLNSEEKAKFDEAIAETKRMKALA
# [4] = inhibition of 3D7 malaria parasite growth – strain 3D7 (AID 2306); conditions: P. falciparum 3D7 erythrocytic growth, LDH absorbance, 72 h; at 2 µM; stronger effect = higher value
# [5] = biological target: Calcium-dependent protein kinase 1 (Plasmodium falciparum (isolate 3D7)) (UniProt P62344); test: PfCDPK1 kinase inhibitors, biochemical, TCAMS library (AID 1159585; cut-off not given, nearly all actives have IC50 up to about 0.98 µM;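 also: inhibitors leave more ATP so luminescence rises with inhibition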); conditions: recombinant PfCDPK1, Kinase-Glo ATP depletion luminescence
# Chain of Calcium-dependent protein kinase 1 (Plasmodium falciparum (isolate 3D7)) (P62344 whole entry, looked up): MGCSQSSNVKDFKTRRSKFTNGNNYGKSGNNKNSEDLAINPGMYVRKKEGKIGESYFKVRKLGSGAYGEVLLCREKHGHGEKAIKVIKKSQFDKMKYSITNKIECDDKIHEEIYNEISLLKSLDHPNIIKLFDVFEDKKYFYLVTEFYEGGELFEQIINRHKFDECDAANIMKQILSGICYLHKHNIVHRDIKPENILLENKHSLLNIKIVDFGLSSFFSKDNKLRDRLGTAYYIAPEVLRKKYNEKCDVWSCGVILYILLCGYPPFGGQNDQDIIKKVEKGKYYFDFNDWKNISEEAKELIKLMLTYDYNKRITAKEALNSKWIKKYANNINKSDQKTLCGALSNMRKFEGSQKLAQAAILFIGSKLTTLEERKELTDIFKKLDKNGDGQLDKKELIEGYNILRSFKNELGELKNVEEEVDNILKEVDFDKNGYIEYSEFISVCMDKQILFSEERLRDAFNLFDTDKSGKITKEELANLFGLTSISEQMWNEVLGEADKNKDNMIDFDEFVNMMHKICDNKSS
# [6] = biological target: Plasmodium falciparum protein kinase 6 (PK6, PF3D7_1337100) (UniProt Q8IDW1); test: PfPK6 kinase inhibitors, biochemical, TCAMS library (AID 1159586); conditions: recombinant PfPK6, Kinase-Glo ATP depletion luminescence
# Chain of Plasmodium falciparum protein kinase 6 (PK6, PF3D7_1337100) (Q8IDW1 1-305): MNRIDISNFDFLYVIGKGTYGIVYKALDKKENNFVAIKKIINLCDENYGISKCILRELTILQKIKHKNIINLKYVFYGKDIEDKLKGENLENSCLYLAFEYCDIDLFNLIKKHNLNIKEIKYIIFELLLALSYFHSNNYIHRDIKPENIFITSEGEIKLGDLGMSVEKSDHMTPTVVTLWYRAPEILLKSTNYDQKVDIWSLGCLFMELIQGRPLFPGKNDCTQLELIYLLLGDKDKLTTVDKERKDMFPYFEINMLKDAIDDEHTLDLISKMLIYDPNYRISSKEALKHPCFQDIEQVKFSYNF
# [7] = biological target: Protein kinase 7 (PK7), Plasmodium falciparum 3D7 (PF3D7_0213400) (UniProt Q7YTF7); test: inhibition of Plasmodium PK7 catalytic activity – biochemical, TCAMS antimalarial set, Kinase-Glo luminescence (AID 1159587); conditions: recombinant PfPK7, Kinase-Glo ATP depletion luminescence
# Chain of Protein kinase 7 (PK7), Plasmodium falciparum 3D7 (PF3D7_0213400) (Q7YTF7 1-343): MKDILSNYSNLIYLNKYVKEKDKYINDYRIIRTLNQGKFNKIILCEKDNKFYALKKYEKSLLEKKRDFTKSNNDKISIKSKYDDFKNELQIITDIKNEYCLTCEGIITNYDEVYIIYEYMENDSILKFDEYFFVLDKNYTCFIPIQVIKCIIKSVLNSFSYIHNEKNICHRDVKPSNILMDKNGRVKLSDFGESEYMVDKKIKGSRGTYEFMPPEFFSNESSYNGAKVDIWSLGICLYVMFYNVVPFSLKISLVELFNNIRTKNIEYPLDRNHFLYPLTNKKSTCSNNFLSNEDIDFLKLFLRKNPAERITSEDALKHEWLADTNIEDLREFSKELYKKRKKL
# [8] = biological target: Calcium-dependent protein kinase 4 (Plasmodium falciparum (isolate 3D7)) (UniProt Q8IBS5); test: PfCDPK4 kinase inhibitors, biochemical, TCAMS library (AID 1159588; cut-off not given, nearly all actives have IC50 up to about 0.91 µM); conditions: recombinant PfCDPK4, Kinase-Glo ATP depletion luminescence
# Chain of Calcium-dependent protein kinase 4 (Plasmodium falciparum (isolate 3D7)) (Q8IBS5 whole entry, looked up): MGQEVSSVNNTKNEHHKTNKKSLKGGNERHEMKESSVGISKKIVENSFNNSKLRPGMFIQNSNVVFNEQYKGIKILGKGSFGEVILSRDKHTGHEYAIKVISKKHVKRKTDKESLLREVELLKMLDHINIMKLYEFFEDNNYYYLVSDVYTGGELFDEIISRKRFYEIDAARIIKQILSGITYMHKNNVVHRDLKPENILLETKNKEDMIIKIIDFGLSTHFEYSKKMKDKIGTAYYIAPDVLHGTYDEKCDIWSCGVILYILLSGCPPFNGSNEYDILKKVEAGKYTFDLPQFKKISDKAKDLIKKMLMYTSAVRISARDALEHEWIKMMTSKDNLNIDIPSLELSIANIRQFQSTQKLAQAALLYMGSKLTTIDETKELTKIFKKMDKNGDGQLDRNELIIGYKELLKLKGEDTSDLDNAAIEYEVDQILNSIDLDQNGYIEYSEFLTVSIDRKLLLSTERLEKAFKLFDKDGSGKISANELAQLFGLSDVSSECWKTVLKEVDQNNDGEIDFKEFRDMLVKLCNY
Compound,growth inhibition [1],inhibition [2],inhibition [3] [%],growth inhibition [4],outcome [5],outcome [6],outcome [7],outcome [8]
Cc1cccc2[nH]c(-c3cccc(-c4ccc(NC(=O)Cc5ccccn5)cc4)c3)nc12,57% (active),25%,3,94% (active),inactive,inactive,inactive,inactive
COc1ccc(CNC2Cc3ccccc3C2)cc1-c1ccc(S(=O)(=O)NCCN2CCCC2)s1,100% (active),89% (active),4,101% (active),inactive,inactive,inactive,inactive
CC(C)COc1ccc(Cl)cc1Cc1ccc(-c2nc3ccc(CCN(C)C)cc3[nH]2)o1,7%,10%,3,92% (active),inactive,inactive,inactive,inactive
CCc1c[nH]c2c(N3CCCS3(=O)=O)cc(C(=O)N[C@@H](Cc3ccccc3)[C@H](O)CNC3CCCCC3)cc12,89% (active),6%,-7,99% (active),inactive,inactive,inactive,inactive
CCC1CN2CCc3c([nH]c4ccc(OC)cc34)[C@@H]2C[C@@H]1CC1NCCc2cc(OC)c(OC)cc21 (some centres not stated),21%,17%,-2,100% (active),inactive,inactive,inactive,inactive
CN1CCC(Oc2ccc(CN3CC[C@H](NC(=O)c4cc(F)cc(F)c4)C3)c3ccccc23)C1 (some centres not stated),23%,26%,5,98% (active),inactive,inactive,inactive,inactive
COc1ccc(-c2ccc(CN(C)C3CCC(NC(=O)c4cc5ccccc5[nH]4)CC3)cc2)cn1 (configuration not stated),2%,31%,-1,88% (active),inactive,inactive,inactive,inactive
CN(C)CCCNc1ncnc2c1[nH]c1ccc(Cl)cc12,3%,2%,2,99% (active),inactive,inactive,inactive,inactive
O=C(NCCCNc1ccc2ccccc2n1)c1cc2c(Cl)cc(Cl)cc2[nH]1,100% (active),40%,4,100% (active),inactive,inactive,inactive,inactive
COc1ccc2nc(-c3ccccc3)cc(NN=Cc3ccc([N+](=O)[O-])o3)c2c1,99% (active),90% (active),-7,100% (active),inactive,inactive,inactive,inactive
O=C(Nc1ccc(OC2CCN(Cc3ccc(F)cc3)C2)cc1)c1ccco1 (configuration not stated),69% (active),-3%,-1,88% (active),inactive,inactive,inactive,inactive
O=C(/C=C/c1ccc(Cl)c(Cl)c1)NCCCCCCN1CCCN(C(=O)Nc2ccc(C(F)(F)F)cc2)CC1,25%,47%,-8,100% (active),inactive,inactive,inactive,inactive
CN1CCC(C(=O)N(Cc2ccc(-c3ccc(CNCCc4ccc(S(C)(=O)=O)cc4)cn3)cc2)Cc2cccc(F)c2)CC1,90% (active),10%,-4,98% (active),inactive,inactive,inactive,inactive
CC(C)(C)Cn1cc(-c2ccc(C(=O)NCCc3ccc(S(C)(=O)=O)cc3)cc2)c(N)n1 (tested in a mixture with another compound),10%,7%,-1,86% (active),inactive,inactive,inactive,inactive
CC(C)C(=O)ONC1=NC(C)(C)N(OCCCOc2cc(Cl)c(Cl)cc2Cl)C(N)=N1,96% (active),64% (active),-4,95% (active),inactive,inactive,inactive,inactive
COc1ccc2[nH]c3ccccc3c(=O)c2c1,75% (active),0%,2,87% (active),inactive,inactive,inactive,inactive
Cc1ccc(C(=O)Nc2cccc(-c3ccc(N4CCN(C)CC4)nn3)c2)cc1[N+](=O)[O-],40%,32%,-2,99% (active),inactive,inactive,inactive,inactive
COc1ccc(OCCCN2CCN(CC(c3ccc(F)cc3)N3CCN(C(C)C)CC3)CC2)c2ccccc12 (configuration not stated),32%,30%,-1,100% (active),inactive,inactive,inactive,inactive
Cc1cccc2[nH]c(-c3cccc(-c4cccc(NC(=O)CNC(=O)c5ccc(O)cc5)c4)c3)nc12,49%,9%,-1,94% (active),inactive,inactive,inactive,inactive
COc1ccc2nccc([C@@H](O)CN3CCC(NCCOc4cccc(C(F)(F)F)c4Cl)CC3)c2c1,98% (active),13%,-3,100% (active),inactive,inactive,inactive,inactive

Compound,growth inhibition [1],inhibition [2],inhibition [3] [%],growth inhibition [4],outcome [5],outcome [6],outcome [7],outcome [8]
Cc1cc(Nc2cccc(C#N)c2)nc(Nc2ccccc2C)n1,46%,10%,0,95% (active),inactive,inactive,inactive,inactive
CC(CN(C)C)C(=O)Nc1cccc(-c2cccc(-c3nc4ccccc4[nH]3)c2)c1 (configuration not stated),25%,42%,-5,94% (active),inactive,inactive,inactive,inactive
CC(C)[C@H](NC(=O)NC1CCC(CCN2[C@@H]3CC[C@H]2CC(OC(=O)C(CO)c2ccccc2)C3)CC1)C(O)(c1ccccc1)c1ccccc1 (some centres not stated),4%,17%,1,90% (active),inactive,inactive,inactive,inactive
Fc1ccc2nc(-c3ccc(-c4ccc(CN5CCN(CCN6CCOCC6)CC5)cc4)cc3)[nH]c2c1,100% (active),38%,-5,101% (active),inactive,inactive,inactive,inactive
N#Cc1ccc(-c2nc3c(N4CCCC4)cccc3n2CCNCc2ccccc2)cc1,99% (active),2%,-3,100% (active),inactive,inactive,inactive,inactive
CNc1nc(NN=Cc2ccccc2Cl)nc(Nc2cccc(C(F)(F)F)c2)n1,-9%,12%,0,84% (active),inactive,inactive,inactive,inactive
CNCc1ccc(-c2cccc(CNCc3ccc(-c4ccccc4)cc3)c2)c(C(=O)OC)c1,19%,25%,3,92% (active),inactive,inactive,inactive,inactive
COc1ccc(-c2csc3ncnc(Cl)c23)cc1OC,84% (active),-25%,4,93% (active),inactive,inactive,inactive,inactive
Oc1cc(Nc2ccnc3ccc(I)cc23)c(F)cc1Cl,13%,20%,0,95% (active),inactive,inactive,inactive,inactive
Cc1noc(C)c1-c1cccc(CNCc2cccc(-c3cccc(-c4nc5ccccc5[nH]4)c3)c2)c1,54% (active),22%,2,102% (active),inactive,inactive,inactive,inactive
CC(C)(C)c1ccc(-c2cc3c(ccc4nc(N)nc(N)c43)[nH]2)cc1,100% (active),100% (active),5,101% (active),inactive,inactive,inactive,inactive
Cc1c(C)n(C2CCCC2)c2ncnc(OC3CCN(CC(=O)NC4CC4)CC3)c12,92% (active),13%,-4,95% (active),inactive,inactive,inactive,inactive
CCC[C@@H]([C@@H](CC1CCCCC1)C(=O)N[C@@H](CCOC(=O)NCC)C(=O)Nc1nccs1)N(O)C=O,79% (active),-13%,-7,101% (active),inactive,inactive,inactive,inactive
CC(=O)Nc1cccc(C(=O)Nc2cccc(-c3cccc(-c4nc5ccc(F)cc5[nH]4)c3)c2)c1,44%,51% (active),-5,101% (active),inactive,inactive,inactive,inactive
COc1ccc(C=NNc2cc(C)nc3ccccc23)cc1OC,8%,19%,-1,91% (active),inactive,inactive,inactive,inactive
c1ccc(CCNCc2ccc(-c3cccc(-c4nc5ccccc5[nH]4)c3)cc2)nc1,87% (active),36%,7,100% (active),inactive,inactive,inactive,inactive
CCOCc1cnc(C)nc1NCC(=O)c1c(C)[nH]c2cc(C)ccc12,76% (active),8%,4,89% (active),inactive,inactive,inactive,inactive
CN(Cc1cccc(F)c1)C1CCN(c2cc(NC(=O)c3cccc(F)c3)ccn2)CC1,13%,12%,3,94% (active),inactive,inactive,inactive,inactive
COc1ccc(C2CC(c3cccs3)=NN2C(=O)CNc2ccccc2F)cc1OC (configuration not stated),45%,11%,2,87% (active),inactive,inactive,inactive,inactive
